Drawing on PubChem BioAssay (NCATS), this text covers Potency and outcome for 38 compounds.

Records with an inconclusive call do not appear. Entries that show only a call come without a potency. Calls of active or inactive are those of the source. The call rests on the fitted dose curve; in most records, active means well fitted inhibition curve with a large enough effect; inconclusive means small, poorly fitted or top-dose-only effect; inactive means no such curve, though single readings can be large or run the other way.
Potency means the concentration at half of the fitted maximal effect.

The nature of this assay: P-glycoprotein substrates identified in KB-3-1 adenocarcinoma cell line, qHTS therapeutic library screen (AID 1346986). Further: nearly all actives have a fitted effect of over 60% in size.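 Further: potency is for cytotoxicity meaning loss of cell viability.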 The note with it: KB-3-1 parental cells viability, CellTiter-Glo, 72 h; series mostly up to 44.5 µM. A digest of the protocol: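 In 1536-well format, 500 cells/well received pinned compound titrations and were incubated 72 h, 5% CO2. Viability was read by CellTiter-Glo; cytotoxic if AC50 < 10 uM and efficacy >50%.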
`CC1CCC2C(C)(C)[C@@H](O)CC[C@]2(C)C12Cc1c(O)cc3c(c1O2)CN(C(CCC(=O)O)C(=O)O)C3=O` (stereo partly drawn): the Potency result is “inactive”.
Regarding `CC(=O)O[C@@H]1c2c3c(cc(O)c2C(=O)O[C@@H]1C)O[C@@]1(C)[C@@H](O)C[C@H]2C(C)(C)C(=O)C=C[C@]2(C)[C@@H]1C3`, the Potency result was “inactive”.
For the compound `CC(=O)O[C@@H]1[C@@H](O)[C@H](O[C@H]2CC[C@]34C[C@]35CC[C@]3(C)[C@@H]([C@@]6(C)CC[C@@H](C(C)(C)O)O6)[C@@H](O)C[C@@]3(C)[C@@H]5C[C@H](O[C@@H]3O[C@H](CO)[C@@H](O)[C@H](O)[C@H]3O)[C@H]4C2(C)C)OC[C@H]1O`, the Potency result was “inactive”.
Regarding `COc1c2cc(c(O)c1OC)-c1cc(ccc1O)CCC(O)CCCC2` (stereo not drawn), the Potency result was “inactive”.
Still for that read-out and setting: the result for `CCOc1cc(C)c(Cl)cc1S(=O)(=O)n1cnc2ccccc21` reads “inactive”; that for `CC(C(O)/C=C/C(C)(C)O)C1CCC2(C)C3C(=O)C=C4C(CCC(O)C4(C)C)C3(C)CCC12C` (stereo not drawn), “inactive”.
On the same count and under the same terms, to `Cc1nc(NC(=O)N2CCCC2C(N)=O)sc1-c1csc(C(C)(C)C)n1` (stereo not drawn) belongs “inactive”.
The same measure, in the same setting: to `COc1ccc(CNC(=O)c2cc(-c3cncc(C)c3)ncc2-c2nccs2)nc1OC` belongs “inactive”; to `[N-]=[N+]=N[C@]1(CO)O[C@@H](n2ccc(=O)[nH]c2=O)[C@@H](O)[C@@H]1O`, “inactive”.
For `CCOC(=O)C(CCc1ccccc1)NC(C)C(=O)N1C(=O)N(C)CC1C(=O)O` (stereo not drawn), the Potency result is “inactive”.
For the compound `C=C1[C@H](OC(C)=O)[C@H]2[C@@H](OC(C)=O)[C@](C)(OC(C)=O)C[C@]2(OC(C)=O)C(=O)[C@H](C)/C=C/C(C)(C)C(=O)[C@H](OC(=O)C(C)C)[C@H]1OC(C)=O`, the Potency result was “inactive”.
Take `CC[C@@H](O)C[C@@H]1C(C)=C[C@@H]2CCCC[C@@H]2[C@@]1(C)C(=O)O`: the Potency entry was “inactive”.
`C[C@@H]1CC[C@]2(C(=O)O[C@@H]3O[C@H](CO)[C@@H](O)[C@H](O)[C@H]3O)CC[C@]3(C)C(=CCC4[C@@]5(C)C[C@@H](O)[C@H](O)[C@@](C)(C(=O)O[C@H]6[C@H](O)C[C@@]7(C)C(CC[C@]8(C)C7CC=C7[C@H]9[C@](C(=O)O[C@@H]%10O[C@H](CO)[C@@H](O)[C@H](O)[C@H]%10O)(CC[C@@H](C)[C@@]9(C)O)CC[C@]78C)[C@@]6(CO)C(=O)O)C5CC[C@]43C)[C@@H]2[C@]1(C)O` (stereo partly drawn): the outcome was “inactive [at 9.29 µM]”.
For the compound `CC1(C)C2CC(OC3OC(COC4OCC(O)(CO)C4O)C(O)C(O)C3O)C1(C)CC2O` (stereo not drawn), the Potency result was “inactive”.
Take `COC(=O)[C@H](O)[C@H]1C(C)(C)[C@H](OC(=O)C(C)C)[C@@]2(O)C(=O)[C@]1(C)C1CC[C@]3(C)C(CC(=O)O[C@H]3c3ccoc3)[C@]13O[C@@H]32` (stereo partly drawn): the Potency result is “inactive”.
Same read-out and setting: to `Cc1cc(Nc2nc(NC(C)c3ncc(F)cn3)ncc2Cl)n[nH]1` (stereo not drawn) belongs “inactive”; to `CC(=O)N1CCN(C(=O)Cc2ccc(Nc3ncc(F)c(Nc4ccc(C(=O)Nc5ccccc5Cl)cc4)n3)cc2)CC1`, 2910 nM (active); to `O=C(/C=C/c1ccccc1)OC[C@]12O[C@H]1[C@@H](O)[C@@H]1C=CO[C@@H](O[C@@H]3O[C@H](CO)[C@@H](O)[C@H](O)[C@H]3O)[C@@H]12`, “inactive”.
As to `CC12CCC(=O)C=C1C(O)CC1C2C(O)CC2(C)C1CC[C@]2(O)C(=O)CO` (stereo partly drawn), the outcome is “inactive [at 9.29 µM]”.
With `C=C[C@@]12COC(=O)C(=C)C1[C@@H](O)[C@H](C(=C)C(=O)OC)[C@@H](OC(=O)C(=C)CO)C2` (stereo partly drawn), the Potency result was “inactive”.
The same measure, in the same setting: the result for `Nc1nc2c(ncn2[C@@H]2O[C@@H]3COP(=O)(O)O[C@H]3[C@H]2O)c(=O)[nH]1` reads “inactive”; that for `CC12CCC3c4ccc(OC5OC(C(=O)O)C(O)C(O)C5O)cc4CCC3C1CCC2O` (stereo not drawn), “inactive”; that for `COC(C(=O)N1Cc2[nH]nc(NC(=O)c3ccc(N4CCN(C)CC4)cc3)c2C1)c1ccccc1` (stereo not drawn), 517 nM (active).
Turning to `CCC(O)(C(=O)OCc1ccccc1NC(=O)CCC(=O)O)C(C)O` (stereo not drawn), the Potency entry is “inactive”.
Regarding `CC(C)c1ccc(CO)cc1O[C@@H]1O[C@H](CO)[C@@H](O)[C@H](O)[C@H]1O`, the Potency result is “inactive”.
Still for that read-out and setting: to `CC(C)(F)C[C@@H](N[C@@H](c1ccc(-c2ccc(S(C)(=O)=O)cc2)cc1)C(F)(F)F)C(=O)NC1(C#N)CC1` belongs “inactive”; to `O=C(Nc1ccc(-c2ccncc2)cc1)N[C@H](CO)c1ccccc1`, “inactive”; to `CC(=O)O[C@@H]1[C@@H](CO)O[C@@](CO)(O[C@H]2O[C@H](COC(=O)/C=C/c3ccccc3)[C@@H](O)[C@H](O)[C@H]2O)[C@H]1O`, “inactive”.
As to `COc1cc2c(cc1O)[C@H](c1ccc(O[C@@H]3O[C@H](CO)[C@@H](O)[C@H](O)[C@H]3O)c(OC)c1)[C@@H](CO)[C@](O)(CO)C2`, the Potency entry is “inactive”.
The same measure, in the same setting: the result for `CC1CC(O)/C=C/C(O)C(O)CC(=O)Cc2c(Cl)c(O)cc(O)c2C(=O)O1` (stereo not drawn) reads “inactive”; that for `CS(=O)(=O)c1ccc([C@H](CC2CCCC2)C(=O)Nc2nccs2)cc1`, “inactive”.
On to `CC(=O)N[C@H]1[C@H](O[C@H]2CC[C@@]3(C)C(CC[C@]4(C)C3CC=C3[C@@H]5CC(C)(C)CC[C@]5(C(=O)OC5OCC(O)C(O)C5O)CC[C@]34C)C2(C)C)O[C@H](COC2OC(C)C(O)C(OC3OC(C)C(O)C(O)C3O)C2O)[C@@H](O)[C@@H]1O` (stereo partly drawn), for which the outcome is “inactive [at 9.29 µM]”.
`CC(C)CC1NC(=O)C(C)NC(=O)C(CC(C)C)OC(=O)CCCNC1=O` (stereo not drawn): the Potency entry is “inactive”.
As to `COC1=CC(=O)CC(C)C12Oc1cc(OC)cc(O)c1C2=O` (stereo not drawn), the Potency entry is “inactive”.
For `Cc1ccc(-c2ccc3c(ccc4sc5c(c43)NC[C@@H](C)NC5=O)n2)cn1`, the Potency result is “inactive”.
Regarding `OC[C@H]1O[C@@H](Oc2ccccc2)[C@H](O)[C@@H](O)[C@@H]1O`, the Potency result is “inactive”.
Take `CC1CC[C@]2(C(=O)O)CC[C@]3(C(=O)O)C(=CCC4[C@@]5(C)CC[C@H](OC6OC(C)C(O)C(OC7OC(CO)C(O)C(O)C7O)C6O)C(C)(C)C5CC[C@]43C)C2C1C` (stereo partly drawn): the Potency entry is “inactive”.
Same read-out and setting: the result for `Nc1ncnc2c1ncn2CCNCCCCCO` reads “inactive”.
